# Assay results published in PMC7862700, “An all-to-all approach to the identification of sequence-specific readers for epigenetic DNA modifications on cytosine”.
# Assays:
# Test in all cases: DAPPL (digital affinity profiling via proximity ligation, sequencing); 10 mM Tris-HCl pH 7.5, 50 mM NaCl, 1 mM DTT, 4% glycerol, room temperature, 30 min; GST-TFs on glutathione beads, 16-mer random dsDNA library, 0.1% formaldehyde crosslink after washing; high values mean tight binding
# FEV = target: T1, FEV (Homo sapiens, UniProt Q99581 1-238); conditions: protein: recombinant; tags: N-terminal GST; dsDNA, one strand shown
# T1 sequence: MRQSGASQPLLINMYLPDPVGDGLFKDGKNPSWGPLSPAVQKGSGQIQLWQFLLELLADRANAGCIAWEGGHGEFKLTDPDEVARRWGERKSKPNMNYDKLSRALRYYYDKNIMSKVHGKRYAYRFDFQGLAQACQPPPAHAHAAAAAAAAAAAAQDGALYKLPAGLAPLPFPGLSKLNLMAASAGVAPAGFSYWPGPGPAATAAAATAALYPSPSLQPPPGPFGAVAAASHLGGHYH
# Procedure, shortened: (§1)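 Beads coated with glutathione captured GST-fused human transcription factors that had been expressed in yeast, and the factors were then given DNA barcodes and pooled with a tag-only sample. The pools were incubated with 200 nmole of a random double-stranded 16-mer DNA library in Tris/NaCl/DTT/glycerol buffer for 30 min at room temperature, washed, crosslinked with 0.1% formaldehyde and proximity-ligated with BsaI/T4 ligase at 37 °C for 1 h. PCR amplification and Illumina NextSeq500 sequencing came last. Binding signal is each hexamer's read frequency for a factor divided by its frequency for the tag-only sample.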
# ETV5 = ETV5 (Homo sapiens, UniProt P41161 1-510); conditions: protein: recombinant; tags: N-terminal GST; dsDNA, one strand shown
# ETV5, sequence (P41161 whole entry): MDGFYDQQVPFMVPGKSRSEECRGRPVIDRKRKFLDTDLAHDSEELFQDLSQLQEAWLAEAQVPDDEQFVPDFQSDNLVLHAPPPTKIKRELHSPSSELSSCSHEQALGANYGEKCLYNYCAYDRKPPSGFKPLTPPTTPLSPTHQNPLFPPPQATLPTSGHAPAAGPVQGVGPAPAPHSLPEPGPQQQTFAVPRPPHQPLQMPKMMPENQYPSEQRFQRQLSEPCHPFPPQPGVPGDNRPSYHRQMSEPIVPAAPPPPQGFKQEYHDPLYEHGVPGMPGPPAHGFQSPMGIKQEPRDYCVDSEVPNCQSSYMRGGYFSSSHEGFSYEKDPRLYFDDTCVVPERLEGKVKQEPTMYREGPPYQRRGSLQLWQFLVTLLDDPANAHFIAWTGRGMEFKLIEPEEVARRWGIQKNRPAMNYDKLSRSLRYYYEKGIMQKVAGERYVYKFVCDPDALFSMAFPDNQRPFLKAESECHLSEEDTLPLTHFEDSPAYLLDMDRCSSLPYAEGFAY
# Procedure, shortened: as §1
# HSF1 = HSF1 (Homo sapiens, UniProt Q00613 1-529); conditions: protein: recombinant; tags: N-terminal GST; chain copies: 3; dsDNA, one strand shown
# HSF1, sequence (Q00613 whole entry): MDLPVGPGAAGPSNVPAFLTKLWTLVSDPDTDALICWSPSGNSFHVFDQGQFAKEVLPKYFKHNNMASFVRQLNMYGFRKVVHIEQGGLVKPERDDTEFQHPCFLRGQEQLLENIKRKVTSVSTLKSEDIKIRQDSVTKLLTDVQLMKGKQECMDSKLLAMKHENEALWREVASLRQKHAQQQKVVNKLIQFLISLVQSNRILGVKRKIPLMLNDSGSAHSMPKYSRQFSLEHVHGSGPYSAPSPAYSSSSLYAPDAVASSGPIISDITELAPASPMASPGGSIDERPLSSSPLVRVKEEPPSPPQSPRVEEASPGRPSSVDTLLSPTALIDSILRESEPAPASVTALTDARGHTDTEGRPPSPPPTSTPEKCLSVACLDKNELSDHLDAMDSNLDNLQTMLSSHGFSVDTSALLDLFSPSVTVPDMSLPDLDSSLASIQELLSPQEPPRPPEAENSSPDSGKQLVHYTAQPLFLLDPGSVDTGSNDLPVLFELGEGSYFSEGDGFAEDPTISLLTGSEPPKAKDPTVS
# Procedure, shortened: as §1
# SPIC = target: T2, SPIC (Homo sapiens, UniProt Q8N5J4 1-248); conditions: protein: recombinant; tags: N-terminal GST; dsDNA, one strand shown
# T2 sequence: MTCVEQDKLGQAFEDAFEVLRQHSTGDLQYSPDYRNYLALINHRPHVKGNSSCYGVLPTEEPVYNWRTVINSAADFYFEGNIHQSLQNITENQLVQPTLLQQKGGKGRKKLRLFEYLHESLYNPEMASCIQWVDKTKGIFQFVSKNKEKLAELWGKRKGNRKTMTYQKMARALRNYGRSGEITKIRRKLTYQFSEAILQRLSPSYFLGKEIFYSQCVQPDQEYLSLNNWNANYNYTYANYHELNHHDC
# Procedure, shortened: as §1
# ELF4 = ELF4 (Homo sapiens, UniProt Q99607 1-663); conditions: protein: recombinant; tags: N-terminal GST; dsDNA, one strand shown
# ELF4, sequence (Q99607 whole entry): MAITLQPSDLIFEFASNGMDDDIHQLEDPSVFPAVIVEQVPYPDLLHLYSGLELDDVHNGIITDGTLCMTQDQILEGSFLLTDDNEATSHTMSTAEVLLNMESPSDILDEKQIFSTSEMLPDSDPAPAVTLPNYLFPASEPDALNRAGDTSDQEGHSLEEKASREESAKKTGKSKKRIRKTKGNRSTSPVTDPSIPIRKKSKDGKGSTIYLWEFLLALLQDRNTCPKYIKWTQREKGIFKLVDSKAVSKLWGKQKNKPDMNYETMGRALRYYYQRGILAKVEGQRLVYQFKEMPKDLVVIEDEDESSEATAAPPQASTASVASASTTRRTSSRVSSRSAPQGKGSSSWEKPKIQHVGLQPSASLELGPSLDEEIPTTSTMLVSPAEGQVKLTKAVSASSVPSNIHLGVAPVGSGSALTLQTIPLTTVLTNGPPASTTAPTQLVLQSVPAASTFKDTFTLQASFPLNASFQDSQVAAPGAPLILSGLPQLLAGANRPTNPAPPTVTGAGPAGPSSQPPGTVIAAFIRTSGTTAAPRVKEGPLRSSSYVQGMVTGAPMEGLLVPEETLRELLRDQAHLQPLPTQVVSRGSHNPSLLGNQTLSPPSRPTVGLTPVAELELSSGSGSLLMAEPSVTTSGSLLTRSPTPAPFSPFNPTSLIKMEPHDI
# Procedure, shortened: as §1
# ELK4 = target: T3, ELK4 (Homo sapiens, UniProt P28324-2 1-405); conditions: protein: recombinant; tags: N-terminal GST; dsDNA, one strand shown
# T3 sequence: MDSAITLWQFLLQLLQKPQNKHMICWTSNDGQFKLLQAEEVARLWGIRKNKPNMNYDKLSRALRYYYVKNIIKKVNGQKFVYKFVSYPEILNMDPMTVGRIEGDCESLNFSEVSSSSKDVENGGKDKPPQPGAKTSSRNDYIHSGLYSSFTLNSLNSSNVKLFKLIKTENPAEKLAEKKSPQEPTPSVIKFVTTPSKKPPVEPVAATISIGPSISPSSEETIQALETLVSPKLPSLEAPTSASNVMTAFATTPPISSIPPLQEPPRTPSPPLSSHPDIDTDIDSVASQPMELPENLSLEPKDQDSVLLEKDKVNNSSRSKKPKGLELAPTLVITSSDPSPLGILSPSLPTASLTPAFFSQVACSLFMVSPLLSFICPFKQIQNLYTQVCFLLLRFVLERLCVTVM
# Procedure, shortened: as §1
# ETV2 = target: T4, ETV2 (Homo sapiens, UniProt O00321 1-342); conditions: protein: recombinant; tags: N-terminal GST; dsDNA, one strand shown
# T4 sequence: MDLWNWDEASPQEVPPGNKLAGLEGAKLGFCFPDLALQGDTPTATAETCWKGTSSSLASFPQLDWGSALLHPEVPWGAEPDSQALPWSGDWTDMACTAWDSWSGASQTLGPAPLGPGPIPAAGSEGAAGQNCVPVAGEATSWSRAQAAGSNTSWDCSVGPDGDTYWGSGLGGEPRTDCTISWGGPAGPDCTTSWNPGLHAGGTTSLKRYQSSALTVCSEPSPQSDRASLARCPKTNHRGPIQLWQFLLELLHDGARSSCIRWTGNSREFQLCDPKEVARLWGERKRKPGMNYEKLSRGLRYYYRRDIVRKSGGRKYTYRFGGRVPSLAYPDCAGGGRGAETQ
# Procedure, shortened: as §1
# ELF3 = target: T5, ELF3 (Homo sapiens, UniProt P78545 1-371); conditions: protein: recombinant; tags: N-terminal GST; dsDNA, one strand shown
# T5 sequence: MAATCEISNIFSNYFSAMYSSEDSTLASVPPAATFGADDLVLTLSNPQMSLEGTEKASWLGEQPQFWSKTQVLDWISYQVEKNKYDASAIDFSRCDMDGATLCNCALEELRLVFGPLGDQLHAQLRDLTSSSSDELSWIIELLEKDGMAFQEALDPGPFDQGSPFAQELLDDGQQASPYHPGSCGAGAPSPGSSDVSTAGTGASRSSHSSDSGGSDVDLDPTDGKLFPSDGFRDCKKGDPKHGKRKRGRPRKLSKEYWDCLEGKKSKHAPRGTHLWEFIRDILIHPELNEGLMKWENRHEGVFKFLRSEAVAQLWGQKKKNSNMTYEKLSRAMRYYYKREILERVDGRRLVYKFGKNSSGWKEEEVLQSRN
# Procedure, shortened: as §1
# CRX = CRX (Homo sapiens, UniProt O43186 1-299); conditions: protein: recombinant; tags: N-terminal GST; dsDNA, one strand shown
# CRX, sequence (O43186 whole entry): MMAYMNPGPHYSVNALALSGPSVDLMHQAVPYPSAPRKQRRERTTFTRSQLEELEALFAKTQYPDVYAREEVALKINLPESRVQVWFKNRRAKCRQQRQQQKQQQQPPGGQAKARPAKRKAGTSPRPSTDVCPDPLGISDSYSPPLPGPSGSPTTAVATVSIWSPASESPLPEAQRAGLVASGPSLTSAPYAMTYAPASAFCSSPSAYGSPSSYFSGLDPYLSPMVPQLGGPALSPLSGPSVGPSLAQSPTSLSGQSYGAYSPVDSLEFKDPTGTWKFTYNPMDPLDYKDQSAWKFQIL
# Procedure, shortened: as §1
# ETV1 = ETV1 (Homo sapiens, UniProt P50549 1-477); conditions: protein: recombinant; tags: N-terminal GST; dsDNA, one strand shown
# ETV1, sequence (P50549 whole entry): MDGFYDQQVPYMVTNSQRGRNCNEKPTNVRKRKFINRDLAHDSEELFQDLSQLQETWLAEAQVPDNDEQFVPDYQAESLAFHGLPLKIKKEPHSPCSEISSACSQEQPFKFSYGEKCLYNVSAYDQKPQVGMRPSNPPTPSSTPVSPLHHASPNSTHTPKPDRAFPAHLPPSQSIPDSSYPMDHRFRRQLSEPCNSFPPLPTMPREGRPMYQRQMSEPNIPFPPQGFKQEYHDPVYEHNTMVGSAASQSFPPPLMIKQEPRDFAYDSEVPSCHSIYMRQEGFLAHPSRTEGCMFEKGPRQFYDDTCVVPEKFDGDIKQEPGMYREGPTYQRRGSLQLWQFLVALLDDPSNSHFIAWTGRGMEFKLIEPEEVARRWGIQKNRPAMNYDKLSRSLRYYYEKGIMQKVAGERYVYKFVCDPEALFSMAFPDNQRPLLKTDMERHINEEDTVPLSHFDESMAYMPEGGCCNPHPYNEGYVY
# Procedure, shortened: as §1
# ERF = target: T6, ERF (Homo sapiens, UniProt P50548 1-548); conditions: protein: recombinant; tags: N-terminal GST; dsDNA, one strand shown
# T6 sequence: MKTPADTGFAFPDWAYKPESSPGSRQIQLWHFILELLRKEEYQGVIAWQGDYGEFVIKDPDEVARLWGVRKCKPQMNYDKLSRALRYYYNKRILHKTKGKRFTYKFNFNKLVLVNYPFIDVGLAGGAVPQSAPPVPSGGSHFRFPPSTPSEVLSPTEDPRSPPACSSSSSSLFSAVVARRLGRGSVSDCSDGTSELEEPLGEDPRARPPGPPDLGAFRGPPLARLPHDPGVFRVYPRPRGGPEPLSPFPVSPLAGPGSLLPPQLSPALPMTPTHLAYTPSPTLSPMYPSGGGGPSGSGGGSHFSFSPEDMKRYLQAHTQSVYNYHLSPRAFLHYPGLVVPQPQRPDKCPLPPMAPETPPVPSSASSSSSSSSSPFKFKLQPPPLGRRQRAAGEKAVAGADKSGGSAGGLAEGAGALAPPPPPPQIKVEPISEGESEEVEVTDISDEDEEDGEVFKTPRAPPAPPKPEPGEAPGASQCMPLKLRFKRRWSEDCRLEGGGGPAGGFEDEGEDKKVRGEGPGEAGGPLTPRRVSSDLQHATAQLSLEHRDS
# Procedure, shortened: as §1
# ETV3L = target: T7, ETV3L (Homo sapiens, UniProt Q6ZN32 1-361); conditions: protein: recombinant; tags: N-terminal GST; dsDNA, one strand shown
# T7 sequence: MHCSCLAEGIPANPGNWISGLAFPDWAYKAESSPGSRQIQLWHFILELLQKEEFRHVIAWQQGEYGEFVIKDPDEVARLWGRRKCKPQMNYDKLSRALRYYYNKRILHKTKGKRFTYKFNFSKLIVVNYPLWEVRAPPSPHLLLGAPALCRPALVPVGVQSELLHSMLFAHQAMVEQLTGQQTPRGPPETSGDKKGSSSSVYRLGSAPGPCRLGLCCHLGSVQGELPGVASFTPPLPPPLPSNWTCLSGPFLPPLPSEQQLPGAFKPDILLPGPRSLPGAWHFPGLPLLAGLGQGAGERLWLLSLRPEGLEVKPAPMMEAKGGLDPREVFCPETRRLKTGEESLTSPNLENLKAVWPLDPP
# Procedure, shortened: as §1
# ETS2 = target: T8, ETS2 (Homo sapiens, UniProt P15036 1-469); conditions: protein: recombinant; tags: N-terminal GST; dsDNA, one strand shown
# T8 sequence: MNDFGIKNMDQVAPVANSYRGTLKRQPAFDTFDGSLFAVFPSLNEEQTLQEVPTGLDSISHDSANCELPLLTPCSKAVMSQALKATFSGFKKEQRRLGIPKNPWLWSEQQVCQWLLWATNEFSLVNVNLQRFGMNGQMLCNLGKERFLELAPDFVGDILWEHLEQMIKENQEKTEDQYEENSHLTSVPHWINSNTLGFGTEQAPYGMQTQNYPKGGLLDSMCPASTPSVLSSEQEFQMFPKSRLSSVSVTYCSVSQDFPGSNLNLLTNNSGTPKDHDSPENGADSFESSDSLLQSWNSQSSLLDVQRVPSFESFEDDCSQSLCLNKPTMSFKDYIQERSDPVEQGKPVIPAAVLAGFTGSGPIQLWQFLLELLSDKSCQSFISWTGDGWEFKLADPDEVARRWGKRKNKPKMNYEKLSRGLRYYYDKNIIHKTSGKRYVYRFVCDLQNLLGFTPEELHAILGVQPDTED
# Procedure, shortened: as §1
# SPDEF = target: T9, SPDEF (Homo sapiens, UniProt O95238 1-335); conditions: protein: recombinant; tags: N-terminal GST; dsDNA, one strand shown
# T9 sequence: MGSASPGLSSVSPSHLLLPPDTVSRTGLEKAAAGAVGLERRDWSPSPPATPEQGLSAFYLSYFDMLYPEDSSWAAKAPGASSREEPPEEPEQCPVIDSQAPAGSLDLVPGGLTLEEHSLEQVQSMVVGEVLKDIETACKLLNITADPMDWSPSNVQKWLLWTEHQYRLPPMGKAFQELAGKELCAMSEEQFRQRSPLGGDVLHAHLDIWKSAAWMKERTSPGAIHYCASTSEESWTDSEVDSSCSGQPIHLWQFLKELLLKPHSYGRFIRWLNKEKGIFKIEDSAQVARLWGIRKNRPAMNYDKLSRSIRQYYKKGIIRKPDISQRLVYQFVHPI
# Procedure, shortened: as §1
# ETV7 = target: T10, ETV7 (Homo sapiens, UniProt Q9Y603 1-341); conditions: protein: recombinant; tags: N-terminal GST; dsDNA, one strand shown
# T10 sequence: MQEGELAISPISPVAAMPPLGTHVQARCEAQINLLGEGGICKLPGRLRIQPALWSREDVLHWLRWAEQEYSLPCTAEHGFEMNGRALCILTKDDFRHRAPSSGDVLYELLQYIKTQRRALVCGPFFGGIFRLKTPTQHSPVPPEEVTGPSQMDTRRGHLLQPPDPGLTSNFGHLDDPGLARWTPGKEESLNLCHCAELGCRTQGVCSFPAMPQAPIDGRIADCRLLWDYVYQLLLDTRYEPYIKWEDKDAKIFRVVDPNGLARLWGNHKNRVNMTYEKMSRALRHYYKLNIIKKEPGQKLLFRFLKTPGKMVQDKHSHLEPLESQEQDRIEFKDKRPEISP
# Procedure, shortened: as §1
# ELF5 = target: T11, ELF5 (Homo sapiens, UniProt Q9UKW6-2 1-255); conditions: protein: recombinant; tags: N-terminal GST; dsDNA, one strand shown
# T11 sequence: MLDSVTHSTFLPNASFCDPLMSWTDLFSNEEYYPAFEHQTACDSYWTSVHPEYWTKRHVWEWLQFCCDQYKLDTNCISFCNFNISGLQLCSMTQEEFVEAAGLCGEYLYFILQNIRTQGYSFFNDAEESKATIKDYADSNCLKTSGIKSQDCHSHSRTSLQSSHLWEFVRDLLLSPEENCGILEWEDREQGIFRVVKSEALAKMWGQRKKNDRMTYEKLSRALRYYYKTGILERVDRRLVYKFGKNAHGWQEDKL
# Procedure, shortened: as §1
# ETV3 = target: T12, ETV3 (Homo sapiens, UniProt P41162-2 1-143); conditions: protein: recombinant; tags: N-terminal GST; dsDNA, one strand shown
# T12 sequence: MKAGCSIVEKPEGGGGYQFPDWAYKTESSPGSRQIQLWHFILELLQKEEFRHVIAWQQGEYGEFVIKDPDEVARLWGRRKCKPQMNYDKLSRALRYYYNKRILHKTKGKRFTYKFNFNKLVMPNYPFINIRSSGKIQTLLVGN
# Procedure, shortened: as §1
# ETV6 = ETV6 (Homo sapiens, UniProt P41212 1-452); conditions: protein: recombinant; tags: N-terminal GST; dsDNA, one strand shown
# ETV6, sequence (P41212 whole entry): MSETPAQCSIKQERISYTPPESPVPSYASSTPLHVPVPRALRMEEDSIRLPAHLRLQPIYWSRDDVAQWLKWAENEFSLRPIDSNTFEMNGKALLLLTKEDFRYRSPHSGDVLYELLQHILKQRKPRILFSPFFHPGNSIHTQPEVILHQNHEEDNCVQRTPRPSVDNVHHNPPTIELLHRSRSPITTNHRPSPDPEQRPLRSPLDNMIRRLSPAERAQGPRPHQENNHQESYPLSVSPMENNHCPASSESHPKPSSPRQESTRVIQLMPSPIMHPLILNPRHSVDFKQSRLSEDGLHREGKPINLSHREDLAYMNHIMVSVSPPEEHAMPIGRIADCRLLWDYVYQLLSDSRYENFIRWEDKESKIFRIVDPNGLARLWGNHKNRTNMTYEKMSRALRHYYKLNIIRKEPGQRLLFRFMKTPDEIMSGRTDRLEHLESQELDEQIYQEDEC
# Procedure, shortened: as §1
sequence,measurement,setting,value
TCACGA,binding signal,FEV,"1.05 fold enrichment (6-mer frequency, TF over GST control)"
same,binding signal,ETV5,"1.09 fold enrichment (6-mer frequency, TF over GST control)"
same,binding signal,HSF1,"1.37 fold enrichment (6-mer frequency, TF over GST control)"
same,binding signal,SPIC,"1.1 fold enrichment (6-mer frequency, TF over GST control)"
same,binding signal,ELF4,"1.27 fold enrichment (6-mer frequency, TF over GST control)"
same,binding signal,ELK4,"1.19 fold enrichment (6-mer frequency, TF over GST control)"
same,binding signal,ETV2,"1.12 fold enrichment (6-mer frequency, TF over GST control)"
same,binding signal,ELF3,"1.17 fold enrichment (6-mer frequency, TF over GST control)"
same,binding signal,CRX,"1.1 fold enrichment (6-mer frequency, TF over GST control)"
same,binding signal,ETV1,"1.13 fold enrichment (6-mer frequency, TF over GST control)"
same,binding signal,ERF,"1.14 fold enrichment (6-mer frequency, TF over GST control)"
same,binding signal,ETV3L,"1.04 fold enrichment (6-mer frequency, TF over GST control)"
same,binding signal,ETS2,"1.13 fold enrichment (6-mer frequency, TF over GST control)"
same,binding signal,SPDEF,"1.17 fold enrichment (6-mer frequency, TF over GST control)"
same,binding signal,ETV7,"1.16 fold enrichment (6-mer frequency, TF over GST control)"
same,binding signal,ELF5,"1.03 fold enrichment (6-mer frequency, TF over GST control)"
same,binding signal,ETV3,"1.14 fold enrichment (6-mer frequency, TF over GST control)"
same,binding signal,ETV6,"1.16 fold enrichment (6-mer frequency, TF over GST control)"
